# Measurements: PubChem BioAssay
# Calls of active or inactive are those of the source.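 How the source made its calls, unless noted: active means NADPH fluorescence slope more negative than the mean of all samples by about 3 SD, 99.7% confidence; inactive means the rest.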
# What was measured:
# [1] = inhibitors of TNFa-induced NFkB p65 translocation, primary screen, imaging, HUVEC, MLSMR starter and 10KST1 sets (AID 438;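 active means inhibition above 20% together with a positive visual image hit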;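 further: compound added about 3h40 before a 20 min TNFalpha stimulation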;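 on inhibition: signal is the nuclear over cytoplasmic p65 intensity ratio per well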); details: HUVEC TNFa-induced p65 nuclear translocation; cell count: measured here: nuclei count (cytotoxicity indicator), at 2.08 µM; inhibition: at 2 µM, stronger effect = higher value, 0% TNFa-plus-vehicle, 100% no-TNFa wells
# [2] = reduction of polyQ htt aggregates in cells – imaging, exon1htt(103Q)mCFP cells, high-content imaging, primary screen (AID 483;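 active means visual image review flags a hit and inhibition of aggregation exceeds 20%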;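 further: compound exposure lasted 3 days before fixation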;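 on nuclei count: percent of the per-plate median nuclei count of sample wells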); details: exon1htt(103Q)mCFP cell line, aggregate imaging, at 2 µM; inhibition of aggregation: stronger effect = higher value; nuclei count: measured here: cell count, toxicity
# [3] = endothelial E-selectin expression blockers – imaging, HUVEC, immunofluorescence, MLSMR starter and 10KST1 sets, primary screen (AID 487;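 active means visually confirmed hit in the image check and inhibition above 20%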;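 on inhibition: signal is fraction of cell area covered by stained E-selectin grains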;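 on nuclei count: 100% = median nuclei count of all wells on the same plate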); details: HUVEC TNFalpha-induced E-selectin immunofluorescence imaging, at 2 µM; inhibition: stronger effect = higher value; nuclei count: measured here: cell number, toxicity
# [4] = molecular target: Voltage-gated potassium channel subunit beta-2 (Rattus norvegicus) (UniProt P62483); test: inhibitors of rat Kvbeta2 reductase activity – biochemical, NADPH fluorescence, primary screen (AID 622;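 active means fluorescence slope higher than the sample average by over 3 SD, cut at about -0.22 in these data, passing the limit was not always enough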;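 further: slope of raw intensity against log time taken from 70 to 1610 s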); details: recombinant KvBeta, 4-cyanobenzaldehyde reduction, at 10 µM, stronger effect = higher value
# Sequence of Voltage-gated potassium channel subunit beta-2 (Rattus norvegicus) (P62483 whole entry, looked up): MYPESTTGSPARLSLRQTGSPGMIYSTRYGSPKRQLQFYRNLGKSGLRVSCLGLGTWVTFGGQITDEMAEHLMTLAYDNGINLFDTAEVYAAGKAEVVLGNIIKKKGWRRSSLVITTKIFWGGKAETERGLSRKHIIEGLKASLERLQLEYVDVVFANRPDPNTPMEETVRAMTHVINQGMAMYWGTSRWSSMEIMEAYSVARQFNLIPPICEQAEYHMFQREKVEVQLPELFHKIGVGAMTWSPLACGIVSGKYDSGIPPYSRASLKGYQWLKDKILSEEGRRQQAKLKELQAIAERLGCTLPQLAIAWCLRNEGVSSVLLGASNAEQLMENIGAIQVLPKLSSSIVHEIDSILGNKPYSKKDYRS
# [5] = molecular target: Voltage-gated potassium channel subunit beta-2 (Rattus norvegicus) (UniProt P62483); test: enhancers of rat Kvbeta2 NADPH turnover – biochemical, NADPH fluorescence, primary screen (AID 623); details: Recombinant KvBeta, NADPH fluorescence decrease slope, 10 min; at 10 µM; stronger effect = lower value;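 further: fluorescence intensity change per second fitted from 20 to 320 s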
# [6] = molecular target: Alpha-2C adrenergic receptor (Homo sapiens) (UniProt P18825); test: compounds altering alpha2C-coupled GIRK flux – cell-based, HEK293 alpha2C/GIRK1/2, thallium flux, primary screen (AID 624;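 active means fluorescence slope after compound addition differing from the mean of all screened samples at 99.7% confidence, in either direction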;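 further: slope of fluorescence ratio to pre-addition baseline per second over 15 to 24 s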); details: thallium flux BTC fluorescence, at 10 µM, actives lie on both sides
# Sequence of Alpha-2C adrenergic receptor (Homo sapiens) (P18825 whole entry, looked up): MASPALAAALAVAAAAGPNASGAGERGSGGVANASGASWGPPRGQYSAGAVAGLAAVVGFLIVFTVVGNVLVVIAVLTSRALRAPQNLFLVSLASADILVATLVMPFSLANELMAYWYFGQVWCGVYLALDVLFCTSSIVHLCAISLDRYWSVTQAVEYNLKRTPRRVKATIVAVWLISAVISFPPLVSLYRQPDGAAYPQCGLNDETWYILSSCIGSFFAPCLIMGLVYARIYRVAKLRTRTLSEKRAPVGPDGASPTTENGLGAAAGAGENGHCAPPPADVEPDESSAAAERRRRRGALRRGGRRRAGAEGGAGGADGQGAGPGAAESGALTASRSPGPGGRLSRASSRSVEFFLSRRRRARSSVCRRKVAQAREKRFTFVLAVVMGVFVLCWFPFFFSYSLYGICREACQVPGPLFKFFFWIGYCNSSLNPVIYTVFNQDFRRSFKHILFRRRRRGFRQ
# [7] = blockers of RIG-like receptor reporter activation – cell-based, Sendai virus stimulus, luciferase, 10K MLSCN set, TLR/RLR signaling modifier project, primary screen (AID 602276;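 active means inhibition at or above 50% at 10 µM; inactive means inhibition below 50%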;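 further: firefly luciferase from ISG56 promoter only with Renilla not read in this screen; 0% = Sendai virus plus DMSO and 100% = medium plus DMSO without virus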); details: HEK293 RL24 IRF3 luciferase reporter, at 10 µM, stronger effect = higher value
# [8] = TLR3 IRF3 reporter activation blockers – cell-based, poly I:C stimulus, luciferase, 10K MLSCN set, primary screen (AID 602277;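 active means inhibition of the reporter signal at or above 50%; inactive means inhibition below 50%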); details: HEK293-TLR3 RL24 IRF3 luciferase reporter, at 10 µM, stronger effect = higher value
Compound,cell count [1],inhibition [1],inhibition of aggregation [2],nuclei count [2],inhibition [3],nuclei count [3],fluorescence slope [4],NADPH fluorescence slope [5],slope [6],inhibition [7],inhibition [8]
Cc1ccc(O)c(C(CC(=O)N2CCCC2)c2ccccc2)c1 (centres undefined),478,1.6% (inactive),4.1% (inactive),103%,-33% (inactive),114%,-0.35 (inactive),-4.7e-05 (inactive),0.00552 (inactive),3.98% (inactive),16.5% (inactive)
Cc1oc(-c2ccccc2F)nc1CS(=O)(=O)CC(=O)NCc1ccco1,753,-1.1% (inactive),4.5% (inactive),102%,-29.4% (inactive),107%,-0.539 (inactive),-1.9e-05 (inactive),0.00692 (inactive),0.0639% (inactive),22.5% (inactive)
CCOC(=O)C1CCN(C(=O)c2ccc(Cl)c(Cl)c2)CC1,322,4.4% (inactive),7.9% (inactive),83.5%,-64.6% (inactive),110%,-0.522 (inactive),1.1e-05 (inactive),0.00596 (inactive),-22.5% (inactive),-5.49% (inactive)
O=C(CCN1C(=O)COc2ccccc21)NCCCN1CCN(c2ccccc2F)CC1,660,-7.1% (inactive),-1.6% (inactive),73.9%,-82.2% (inactive),93.3%,-0.425 (inactive),-2.7e-05 (inactive),0.004 (inactive),11.7% (inactive),15% (inactive)
CCOC(=O)c1oc2cccc(OC(C)=O)c2c1C,306,8.1% (inactive),11.2% (inactive),97.4%,24.5% (inactive),85.9%,-0.607 (inactive),-4.6e-05 (inactive),0.00384 (inactive),-33.6% (inactive),-89.8% (inactive)
CC(NC(=O)C1CCCN(S(=O)(=O)c2cccs2)C1)c1ccccc1 (centres undefined),816,-1.4% (inactive),-6.6% (inactive),106%,-1.1% (inactive),112%,-0.583 (inactive),-4.2e-05 (inactive),0.00498 (inactive),12.2% (inactive),34.2% (inactive)
COc1ccc(-c2noc(-c3ccccc3C(=O)NCc3ccco3)n2)cc1,331,9.3% (inactive),-16.3% (inactive),77.4%,-64.4% (inactive),99.2%,-0.592 (inactive),-4.7e-05 (inactive),0.00789 (inactive),-8.85% (inactive),-39.1% (inactive)
O=C(Nc1cccc(O)c1)c1ccccc1,474,18.5% (inactive),6% (inactive),98.6%,-32.9% (inactive),102%,-0.521 (inactive),5e-06 (inactive),0.00606 (inactive),-19.1% (inactive),-29.4% (inactive)
CCC1CCCCN1C(=O)CSc1nnc(-c2ccco2)o1 (centres undefined),368,4.2% (inactive),-17.6% (inactive),100%,-80.6% (inactive),104%,-0.487 (inactive),-7.3e-05 (inactive),0.00444 (inactive),-35.7% (inactive),-88.3% (inactive)
Cc1nc(SCC(=O)CC(=O)OC(C)C)c(C#N)c(C)c1C,718,-3.5% (inactive),-22.8% (inactive),118%,34.6% (inactive),99.8%,-0.332 (inactive),1.6e-05 (inactive),0.00527 (inactive),5.7% (inactive),-3.09% (inactive)
CCCC(=O)Nc1c2c(nn1-c1ccc(OC)cc1)CS(=O)C2 (centres undefined),472,4.2% (inactive),-25.4% (inactive),117%,-70.5% (inactive),100%,-0.476 (inactive),-3.3e-05 (inactive),0.00523 (inactive),10.8% (inactive),22.2% (inactive)
O=C(CCNS(=O)(=O)c1cccc2nsnc12)NCc1cccs1,623,-21% (inactive),-17.4% (inactive),101%,-34.5% (inactive),118%,-0.508 (inactive),-0.000109 (inactive),0.00523 (inactive),17.1% (inactive),19% (inactive)
COc1cc(S(=O)(=O)n2nnc3ccccc32)c(OC)cc1Cl,629,-3.3% (inactive),-68.5% (inactive),93%,-51.9% (inactive),122%,-0.382 (inactive),3.8e-05 (inactive),0.00868 (inactive),13.5% (inactive),-7.7% (inactive)
COc1ccc(C2C3=C(CCCC3=O)Nc3nc(SCc4ccccc4)nn32)cc1OC (centres undefined),665,-12.9% (inactive),9.2% (inactive),91.2%,32.2% (inactive),105%,-0.335 (inactive),-6.9e-05 (inactive),0.00626 (inactive),6.77% (inactive),14.4% (inactive)
